Measured values published in the supplement of paper PMC11417369.
The full ranking holds about 25,000 sequences; the median of “ln(normalized median fluorescence intensity)” is about 6.7, and the highest 2% start at about 10. Only a selection was taken, and the highest values are over-represented in it overall.

test system: PfHDP1 homeodomain (GST-tagged); test: gcPBM binding intensity (ln(normalized median fluorescence intensity)); higher = stronger DNA binding
Summary of the method: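 Each value is the highest Masliner-normalised natural-log median intensity across replicate spots of either orientation of a probe. The probes were primer-extended double-stranded 36-bp intergenic genomic sequences on an Agilent 4 × 180k array, alongside negative controls, exposed for 1 h to GST-tagged P. falciparum DNA-binding domains expressed in E. coli. Bound protein was picked up with Alexa488 anti-GST antibody and scanned at 488 nm.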

How did the “gcPBM binding intensity (ln)” value turn out when “ATATATTTTATACATACACACATATATATATTTTTT [CACACA_site3940]” was run?
Its value is 6.83.

How did the “gcPBM binding intensity (ln)” value turn out when “GGTATAATAATATATAGTACACACAAAAATGGAAGT [XGTACX_site7058]” was run?
The value was 7.5.

GTACGTTACATAAATGTGCACATATTATATGCGAAG was tested. Which “gcPBM binding intensity (ln)” value did it give?
The value was 10.7.

How did the “gcPBM binding intensity (ln)” value turn out when “TCTACATATTAATTATGTACGAATTATTATTAGTAA [XGTACX_site6924]” was run?
Its value is 6.03.

With “AAGAAAAATATTCGTGTGCACAGAAGTATATGTGTG [GTGCAC_site9814]” as the sequence, how does the “gcPBM binding intensity (ln)” value read?
Its value is 11.

How did the “gcPBM binding intensity (ln)” value turn out when “TATAATAAATCATATGCATGTTGAAAAAAAAAAAAA [TGCATGCA_site923]” was run?
Its value is 6.46.

Which “gcPBM binding intensity (ln)” value does the source give for “ATTGAATATGTAAATGCACACCAAAAAAAAAAAAAA [CACACA_site9189]” here?
Its value is 9.61.

How did the “gcPBM binding intensity (ln)” value turn out when “TTAATTTTATTTTTTTGTACACATAAATATTATAAA [XGTACX_site4680]” was run?
The value was 6.62.

“TTCTTTTTAATGTCGGTGCAACTCCATAAAAACAAA [GTGCAC_site9488]” was tested. Which “gcPBM binding intensity (ln)” value did it give?
The value was 10.9.

“AGAGAGATGACAAAAAGATGAATAACGTTAAGGGAT [XGTACX_negctrl_site120]” was tested. Which “gcPBM binding intensity (ln)” value did it give?
Its value is 7.4.

For “GATATCCTTATATTTGCACACACACCCAATAAAATG [CACACA_site1028]”, which “gcPBM binding intensity (ln)” value is on record?
The value was 9.87.

“TTATTTTTTTTATATATATGTATAAATATATATATA [XGTACX_negctrl_site441]” was tested. Which “gcPBM binding intensity (ln)” value did it give?
The value was 7.84.

For “TATATTAACAAAATGGTGCAATAATTTCTATATTGT [GTGCAC_site9430]”, which “gcPBM binding intensity (ln)” value is on record?
Its value is 10.4.

Which “gcPBM binding intensity (ln)” value does the source give for “CATACTCTACATAGATGTACTCATTTAAAAAAAAAA [XGTACX_site6945]” here?
The value was 6.12.

“AATATAACTTTTTGCACACTTAATTTTTTTTTTTAA [CACACA_site3365]” was tested. Which “gcPBM binding intensity (ln)” value did it give?
The value was 10.6.

For “TTTGAAATAAATAATGCACACTCTACATATATACGT [CACACA_site2244]”, which “gcPBM binding intensity (ln)” value is on record?
The value was 10.6.

For “TGCAAAAAATTCCACACACACACACGCATATAAATA [CACACA_site6696]”, which “gcPBM binding intensity (ln)” value is on record?
The value was 6.72.

For “TATCTGTATTTATTCACACATATAAAATATAATTAA [CACACA_site5560]”, which “gcPBM binding intensity (ln)” value is on record?
Its value is 6.36.

Which “gcPBM binding intensity (ln)” value does the source give for “TTCAAGATTTATTATACACACATATTAATATATATA [CACACA_site573]” here?
The value was 6.83.

For “AAACATTAAAATAACTCACACATTTTTCTAGTCTTC [CACACA_site4612]”, which “gcPBM binding intensity (ln)” value is on record?
The value was 6.19.

Which “gcPBM binding intensity (ln)” value does the source give for “TTGCAACTCTTCAATCGTACACATTATTTATTATAT [XGTACX_site1377]” here?
Its value is 6.89.

How did the “gcPBM binding intensity (ln)” value turn out when “ATGGTGCAACATTATGCACACCGTTAAATAACTAAT [CACACA_site9280]” was run?
Its value is 11.7.

For “TTTATATTAGGTCTTGAACGATTTTCATCATTATTA [TGCATGCA_negctrl_site100]”, which “gcPBM binding intensity (ln)” value is on record?
The value was 6.04.

With “ATAAAAATATTATAAGCACACATATATATATATATA [CACACA_site8781]” as the sequence, how does the “gcPBM binding intensity (ln)” value read?
The value was 9.54.

For “ACAGAATACATATACACACATACAAAAAAGTGCATA [CACACA_site987]”, which “gcPBM binding intensity (ln)” value is on record?
Its value is 7.81.

For “TTAATTTATTTATGCACACATATATAATTACCCATA [CACACA_site682]”, which “gcPBM binding intensity (ln)” value is on record?
Its value is 10.7.

For “CATATTTATAAATATAAACACACAACATTATATGCA [CACACA_site9065]”, which “gcPBM binding intensity (ln)” value is on record?
Its value is 6.82.

How did the “gcPBM binding intensity (ln)” value turn out when “TTAATATGAAATAAATGTACATAATACATAATAAAA [XGTACX_site6194]” was run?
Its value is 6.44.

How did the “gcPBM binding intensity (ln)” value turn out when “GAAATGTGATAATATACACACACGCATATATATATA [CACACA_site4332]” was run?
Its value is 8.82.

For “AATATATTGCACCATTGGACCTGAATAATTCTTCCA [CACACA_negctrl_site1071]”, which “gcPBM binding intensity (ln)” value is on record?
Its value is 11.4.

How did the “gcPBM binding intensity (ln)” value turn out when “ATATATTTGATAAGAGTGCACAAATACATACATACA [GTGCAC_site9704]” was run?
The value was 9.65.

How did the “gcPBM binding intensity (ln)” value turn out when “TTTTATCTTTTTTTATTTTAATGTATTATTTTTATG [XGTACX_negctrl_site24]” was run?
The value was 6.61.

“TATAAAATAAATTGTGCACACATATTTATAAATATG [CACACA_site2330]” was tested. Which “gcPBM binding intensity (ln)” value did it give?
The value was 10.5.

Which “gcPBM binding intensity (ln)” value does the source give for “CACTTTAATTTATGCACACATATGGAACAACAGCCA [CACACA_site994]” here?
Its value is 10.6.

How did the “gcPBM binding intensity (ln)” value turn out when “ATTCTATTATCCTTTGCACACAAAATAAATGAAAAA [CACACA_site3030]” was run?
Its value is 9.63.

“TAGGTCATATTTTTTGCACACAAAAAAAAATATAAA [CACACA_site3380]” was tested. Which “gcPBM binding intensity (ln)” value did it give?
Its value is 9.79.

For “ATTTAGAAAAATAAAACACACATATATCTGTAAATA [CACACA_site6119]”, which “gcPBM binding intensity (ln)” value is on record?
Its value is 6.53.

With TACCCTTGCATGTAGGTGCAATTTTTTTTTTTTTTT as the sequence, how does the “gcPBM binding intensity (ln)” value read?
Its value is 9.32.

“TCTTTTTTAATATAATATATTTTTATTAAGTAAATC [TGCATGCA_negctrl_site408]” was tested. Which “gcPBM binding intensity (ln)” value did it give?
The value was 6.2.

“AATATAATATAATGCACACATAAAAAAAAAAAAATC [CACACA_site1303]” was tested. Which “gcPBM binding intensity (ln)” value did it give?
The value was 10.6.

Which “gcPBM binding intensity (ln)” value does the source give for “ATATATTTATATATTGCACACAAAAAAAAAAAAAAA [CACACA_site8468]” here?
Its value is 10.5.

For “TTAATTTATTTATGCACACATATATAATTACACATA [CACACA_site4544]”, which “gcPBM binding intensity (ln)” value is on record?
Its value is 10.7.

For “GGAGGTTGTTATAAAAGTACAAAAAGTTGCAATTTT [XGTACX_site7351]”, which “gcPBM binding intensity (ln)” value is on record?
The value was 10.7.

“ATGTGCACATATAAAAGTACACGCACATATATATAT [XGTACX_site1238]” was tested. Which “gcPBM binding intensity (ln)” value did it give?
Its value is 11.

With “TATAATAATACTTATTGTACTATTAGTTTAATTCAT [XGTACX_site6638]” as the sequence, how does the “gcPBM binding intensity (ln)” value read?
Its value is 6.15.

Which “gcPBM binding intensity (ln)” value does the source give for “ATAATGTATATTATTGCACACATATATAAAATTATG [CACACA_site8280]” here?
The value was 10.5.

With “TTATTAAATAAAATCATGCACACAATATATATTTTA [CACACA_site2496]” as the sequence, how does the “gcPBM binding intensity (ln)” value read?
Its value is 8.65.

“TCACTATAATAATTTACACACATTTTAAGAAAATGT [CACACA_site3530]” was tested. Which “gcPBM binding intensity (ln)” value did it give?
Its value is 6.61.

With “GACTCATTAAGGATTATTCCTAATGATCAAAAGAAC [CACACA_negctrl_site515]” as the sequence, how does the “gcPBM binding intensity (ln)” value read?
Its value is 6.54.

With “TATTTAACACCTTATACACACTTTCTTCCTTTTTTA [CACACA_site4590]” as the sequence, how does the “gcPBM binding intensity (ln)” value read?
The value was 7.12.

For AAATACTGTACAAAGGTGCATAAAAAGTGGGGCATA, which “gcPBM binding intensity (ln)” value is on record?
The value was 9.07.

“CAAAACAAAGTTGCCGCACACAGATACGCACCCAAG [CACACA_site3455]” was tested. Which “gcPBM binding intensity (ln)” value did it give?
Its value is 7.09.

How did the “gcPBM binding intensity (ln)” value turn out when “TTCCTCTTAATATGTGCACACTAAATTATAACATAA [CACACA_site3260]” was run?
The value was 11.1.

“TAAGGGATATGTATATGTACATACAAATATATATAA [XGTACX_site2892]” was tested. Which “gcPBM binding intensity (ln)” value did it give?
The value was 6.63.

“TATATATATATAAGATGTACCCTTTGAAATAATAAT [XGTACX_site7215]” was tested. Which “gcPBM binding intensity (ln)” value did it give?
Its value is 8.66.

“AGAATTAAAAACAGTTGTACAAAAAGTTGTATAAAT [XGTACX_site411]” was tested. Which “gcPBM binding intensity (ln)” value did it give?
Its value is 7.41.

Which “gcPBM binding intensity (ln)” value does the source give for “TATTTTATATTTTATGCACACTTATAAGAAATATGT [CACACA_site5647]” here?
The value was 9.42.
